# From PubChem BioAssay
# Calls of active or inactive are those of the source. Unless noted, how the calls were made is not given here.
# What was measured:
# [1] = test system: Wnt5a (protein binding on small-molecule microarray); assay: small molecules binding Wnt5a protein – biophysical, small-molecule microarray, 635/667 nm fluorescence, primary screen (AID 1142); conditions: 635 nm fluorescence, higher = more signal;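 further: fluorescence read at 667 nm with signal to noise per printed feature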
# [2] = ATP-based viability of Huh7 replicon cells – cell-based, CellTiter-Glo luminescence, basal, 48 h, cytotoxicity control for HCV replication inhibitor project, primary screen (AID 1143); conditions: higher = more signal, called active from +8 up or from −8 down;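 further: Huh7 hepatoma cells carrying a hepatitis C replication reporter with no stimulus; test concentration not given here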
# [3] = Pseudomonas biofilm growth suppression – PAO1 strain, BacTiter-Glo luminescence, LB-PBS, primary screen (AID 1144); conditions: P. aeruginosa PAO1 biofilm, 12 h, higher = more signal
# [4] = basal CRE-LacZ reporter activity in PC12 – cell-based, unstimulated, primary screen (AID 1145); conditions: no forskolin, luminescence, 4.5 h, higher = more signal, called active from +8 up or from −8 down
# [5] = forskolin-driven CRE-LacZ activity in PC12 – cell-based, CRE-LacZ reporter, forskolin-stimulated, primary screen (AID 1146); conditions: luminescence, 4.5 h, higher = more signal, called active from +8 up or from −8 down;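 further: PC12 cells with 6xCRE LacZ reporter stimulated by forskolin 10 µM; beta-galactosidase reporter signal reflecting CREB driven transcription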
# [6] = target: Streptavidin (Streptomyces avidinii) (UniProt P22629); assay: compounds binding control protein streptavidin – biophysical, small-molecule microarray, 635/667 nm fluorescence, artefact control for SMM compound annotation, primary screen (AID 1147); conditions: higher = more signal;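 further: signal reflects streptavidin binding to arrayed compounds as a control protein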
# [7] = probe aInhba binding on compound microarray – biochemical, small-molecule microarray, 635/667 nm fluorescence, primary screen (AID 1148); conditions: higher = more signal;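 further: score merges 667nm spot fluorescence with signal-to-noise for antibody binding to printed compounds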
# [8] = target: Torsin-1A (Homo sapiens) (UniProt O14656); assay: TOR1A wild-type binding on microarray – cell lysate, small-molecule microarray, lysate, 635/667 nm, primary screen (AID 1149); conditions: COS7 hTOR1A-WT lysate, 635 nm fluorescence, higher = more signal
# [9] = target: Torsin-1A (Homo sapiens) (UniProt O14656); assay: torsin A mutant lysate binding on microarrays – cell lysate, small-molecule microarray, COS7 lysate, 635/667 nm fluorescence, primary screen (AID 1150); conditions: COS7 hTOR1A mutant lysate, 635 nm fluorescence, higher = more signal;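 further: score pools 667 nm emission and signal to noise measuring lysate protein binding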
# [10] = test system: Sonic hedgehog protein (Shh); assay: Sonic hedgehog microarray binding compounds – biochemical, small-molecule microarray, 635/667 nm fluorescence, primary screen (AID 1151); conditions: 635 nm fluorescence, higher = more signal;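 further: Shh protein binding to compounds spotted on small-molecule microarray slides; score combines spot fluorescence intensity with signal-to-noise across triplicate slides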
# [11] = optical density shifts of acrAB sulA E. coli – strain DRC41, OD650, 48 h, E. coli filamentation inducer project, primary screen (AID 1152); conditions: higher = more signal, called active from +8 up or from −8 down;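 further: E. coli MC1000 strain DRC41 lacking acrAB efflux pump and sulA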
# [12] = probe aLefty1 binding on compound microarray – biochemical, small-molecule microarray, 635/667 nm fluorescence, primary screen (AID 1153); conditions: higher = more signal;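 further: score merges spot fluorescence with signal-to-noise ratio from the scanned slide images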
# [13] = plasmodial surface anion channel blockers, osmotic lysis – cell-based, P. falciparum Indochina, OD700, 1 h, primary screen (AID 1154); conditions: P. falciparum Indochina infected RBC osmotic lysis, higher = more signal, called active from +8 up or from −8 down
# [14] = plasmodial surface anion channel blockers, osmotic lysis – cell-based, P. falciparum Indochina, OD700, 2 h, primary screen (AID 1155);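 further: lysis reports solute entry through the parasite surface anion channel PSAC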; conditions: P. falciparum Indochina infected erythrocytes, higher = more signal, called active from +8 up or from −8 down
# [15] = changes in parasitized red cell lysis, either direction – P. falciparum Indochina, OD700, 3 h, PSAC antagonist project, primary screen (AID 1156); conditions: P. falciparum-infected erythrocytes, osmotic lysis, higher = more signal, called active from +8 up or from −8 down
# [16] = plasmodial surface anion channel blockers, osmotic lysis – cell-based, P. falciparum Indochina, OD700, 18 h, primary screen (AID 1157); conditions: P. falciparum Indochina infected erythrocytes, osmotic lysis OD700, 18 h; higher = more signal, called active from +8 up or from −8 down
# [17] = S6 kinase pathway phospho-S6 level changes – cell-based, A549, cytoblot, luminescence, serum-stimulated, primary screen (AID 1158); conditions: 5 h, higher = more signal;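 further: serum-stimulated A549 lung adenocarcinoma cells; signal is phosphorylated S6 detected by cytoblot immunostaining with HRP secondary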
# [18] = target: NADPH oxidase 2 (Homo sapiens) (UniProt P04839); assay: compounds shifting NOX2 Amplex Red fluorescence – cell-based, HEK293-NOX2, PMA-stimulated, NOX inhibitor project, primary screen (AID 1159); conditions: 45 min, higher = more signal, called active from +8 up or from −8 down; further: test concentration not given here
# [19] = target: NADPH oxidase 4 (Homo sapiens) (UniProt Q9NPH5); assay: compounds shifting NOX4 Amplex Red fluorescence – cell-based, HEK293-NOX4, tetracycline-induced, NOX inhibitor project, primary screen (AID 1160); conditions: HEK293-NOX4, Amplex Red H2O2 fluorescence, 45 min; higher = more signal, called active from +8 up or from −8 down
# [20] = target: NADPH oxidase 5 (Homo sapiens) (UniProt Q96PH1); assay: compounds shifting NOX5 Amplex Red fluorescence – cell-based, HEK293-NOX5, NOX inhibitor project, primary screen (AID 1161); conditions: HEK293-NOX5, ionomycin, 45 min, higher = more signal
# NADPH oxidase 5 (Homo sapiens), sequence (Q96PH1 whole entry, looked up): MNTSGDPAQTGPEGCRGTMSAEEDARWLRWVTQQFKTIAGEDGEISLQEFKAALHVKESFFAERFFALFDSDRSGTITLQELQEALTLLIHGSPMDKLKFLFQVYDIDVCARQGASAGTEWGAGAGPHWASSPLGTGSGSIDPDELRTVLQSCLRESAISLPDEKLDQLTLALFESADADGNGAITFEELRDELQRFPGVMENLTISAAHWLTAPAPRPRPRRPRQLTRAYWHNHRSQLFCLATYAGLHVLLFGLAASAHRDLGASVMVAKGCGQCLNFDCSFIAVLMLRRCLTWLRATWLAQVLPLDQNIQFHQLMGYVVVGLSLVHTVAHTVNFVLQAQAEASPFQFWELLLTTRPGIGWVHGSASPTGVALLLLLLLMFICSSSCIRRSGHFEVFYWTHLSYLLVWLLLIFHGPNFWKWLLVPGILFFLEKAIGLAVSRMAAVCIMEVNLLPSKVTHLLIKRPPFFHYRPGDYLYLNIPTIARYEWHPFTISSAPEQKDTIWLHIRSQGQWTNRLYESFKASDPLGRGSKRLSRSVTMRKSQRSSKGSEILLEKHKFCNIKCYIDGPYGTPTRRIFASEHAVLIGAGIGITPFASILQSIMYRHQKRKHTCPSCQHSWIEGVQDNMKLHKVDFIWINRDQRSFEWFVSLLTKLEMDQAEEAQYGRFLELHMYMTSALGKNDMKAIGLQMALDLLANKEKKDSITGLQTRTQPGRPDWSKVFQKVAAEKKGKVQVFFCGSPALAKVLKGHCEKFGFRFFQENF
# NADPH oxidase 2 (Homo sapiens), sequence (P04839 whole entry, looked up): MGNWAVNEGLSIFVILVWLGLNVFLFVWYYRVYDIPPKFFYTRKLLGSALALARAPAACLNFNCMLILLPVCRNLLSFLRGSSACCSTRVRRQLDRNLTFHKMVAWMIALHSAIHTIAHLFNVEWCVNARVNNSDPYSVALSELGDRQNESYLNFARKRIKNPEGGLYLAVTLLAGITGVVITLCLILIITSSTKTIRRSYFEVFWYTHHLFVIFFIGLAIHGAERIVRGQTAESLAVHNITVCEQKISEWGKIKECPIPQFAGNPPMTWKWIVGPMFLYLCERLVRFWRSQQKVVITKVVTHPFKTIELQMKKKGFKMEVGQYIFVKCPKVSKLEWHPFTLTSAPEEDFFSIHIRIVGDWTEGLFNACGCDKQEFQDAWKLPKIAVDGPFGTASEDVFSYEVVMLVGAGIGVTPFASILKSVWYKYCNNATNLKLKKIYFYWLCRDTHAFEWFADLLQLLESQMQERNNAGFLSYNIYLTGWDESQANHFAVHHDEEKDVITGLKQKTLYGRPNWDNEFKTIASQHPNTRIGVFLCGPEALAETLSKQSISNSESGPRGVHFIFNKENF
# NADPH oxidase 4 (Homo sapiens), sequence (Q9NPH5 whole entry, looked up): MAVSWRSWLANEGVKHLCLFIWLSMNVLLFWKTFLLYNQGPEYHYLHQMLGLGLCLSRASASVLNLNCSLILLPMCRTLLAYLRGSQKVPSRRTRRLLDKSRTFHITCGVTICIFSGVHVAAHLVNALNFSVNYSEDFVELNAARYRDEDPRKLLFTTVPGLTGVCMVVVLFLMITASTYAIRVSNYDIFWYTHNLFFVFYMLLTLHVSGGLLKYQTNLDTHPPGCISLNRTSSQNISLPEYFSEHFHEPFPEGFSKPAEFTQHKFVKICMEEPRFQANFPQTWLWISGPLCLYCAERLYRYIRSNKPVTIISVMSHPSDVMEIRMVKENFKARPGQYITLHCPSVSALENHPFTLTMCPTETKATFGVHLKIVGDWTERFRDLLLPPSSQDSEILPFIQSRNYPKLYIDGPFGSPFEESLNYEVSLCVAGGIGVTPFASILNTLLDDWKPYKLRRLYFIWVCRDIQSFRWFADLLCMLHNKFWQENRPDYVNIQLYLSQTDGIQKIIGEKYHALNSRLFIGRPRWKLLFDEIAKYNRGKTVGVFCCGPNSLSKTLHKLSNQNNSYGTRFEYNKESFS
# Streptavidin (Streptomyces avidinii), sequence (P22629 whole entry, looked up): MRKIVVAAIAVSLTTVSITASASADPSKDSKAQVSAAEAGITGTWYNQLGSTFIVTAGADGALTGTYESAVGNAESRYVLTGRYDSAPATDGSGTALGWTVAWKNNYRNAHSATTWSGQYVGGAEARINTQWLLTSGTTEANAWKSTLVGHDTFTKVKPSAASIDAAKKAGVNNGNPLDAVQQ
# Torsin-1A (Homo sapiens), sequence (O14656 whole entry, looked up): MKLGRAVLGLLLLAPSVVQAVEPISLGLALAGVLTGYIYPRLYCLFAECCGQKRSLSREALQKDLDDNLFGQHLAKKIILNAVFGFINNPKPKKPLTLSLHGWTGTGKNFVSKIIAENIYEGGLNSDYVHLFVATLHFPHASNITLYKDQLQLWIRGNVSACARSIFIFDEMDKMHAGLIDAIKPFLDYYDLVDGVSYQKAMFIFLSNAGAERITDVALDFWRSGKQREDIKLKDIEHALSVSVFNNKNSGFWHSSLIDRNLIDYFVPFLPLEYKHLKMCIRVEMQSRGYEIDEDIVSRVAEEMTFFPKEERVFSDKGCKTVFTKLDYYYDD
Structure (SMILES),composite z-score [1],z-score [2],z-score [3],z-score [4],z-score [5],composite z-score [6],composite z-score [7],composite z-score [8],composite z-score [9],composite z-score [10],z-score [11],composite z-score [12],z-score [13],z-score [14],z-score [15],z-score [16],z-score [17],z-score [18],z-score [19],z-score [20]
[N-]=[N+]=Nc1ccccc1C[C@]1(C(=O)O)N=C(c2ccc(OCCCO)cc2)O[C@H]1c1ccccc1N=[N+]=[N-],0.0284,-1.26 (inactive),0.0243 (inactive),0.274 (inactive),-1.65 (inactive),1.58,0.362,0.327,0.241,-0.0242,0.476 (inactive),0.612,30.8 (active),27.6 (active),2.88 (inactive),4.45 (inactive),-0.0428,-2.72 (inactive),0.551 (inactive),-2.15
CCCCCN1CC=CC23O[C@@H]4/C=C\CCC(C)OC(=O)C4[C@H]2C(=O)N(CCCCCCO)[C@@H]3C1=O (stereo not given in full),-0.399,0.259 (inactive),-0.943 (inactive),0.467 (inactive),0.938 (inactive),-0.749,-0.153,-0.96,0.109,0.758,1.6 (inactive),0.0378,1.25 (inactive),0.971 (inactive),0.26 (inactive),0.967 (inactive),2.19,1.25 (inactive),0.0532 (inactive),1.74
CC(=O)n1cc(C(O)C2C=CC3C(=O)N(c4ccccc4)C(=O)C3N2Nc2ccc(C(C)C)cc2)c2ccccc21 (stereo not given),0.076,-0.609 (inactive),-0.827 (inactive),0.24 (inactive),-0.247 (inactive),1.88,0.161,-0.285,0.617,-0.69,-1.44 (inactive),0.698,2.38 (inactive),0.959 (inactive),-0.43 (inactive),1.46 (inactive),-1.04,-1.19 (inactive),-2.92 (inactive),-3.44
CCOC(=O)C[C@H]1[C@H](OC(=O)c2ccccc2-c2ccccc2)[C@@H](NC(=O)c2ccccc2)c2cc(OCCCO)ccc2N1C(=O)c1ccccc1,0.309,-0.208 (inactive),0.867 (inactive),2.38 (inactive),0.908 (inactive),0.19,-0.157,0.0802,0.261,0.259,-1.13 (inactive),-0.0547,1.61 (inactive),0.0478 (inactive),1.11 (inactive),0.256 (inactive),-0.133,0.418 (inactive),0.884 (inactive),0.838
